Data taken from the supplement of paper PMC6555819.

System: VDR:RXRa (NR concentration 270 nM, RXRa partner concentration 90 nM)
Assay: PBM binding z-score (relative to random genomic background probes); higher = stronger binding; sequences stand for … in GC…GCGATTGACAGCGTAGAATGAAGG
Description: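 Protein-binding microarray (Agilent 4x180K custom design, double-stranded 60-nt probes: 5' GC cap, 34-nt variable region, 24-nt constant primer region; full probe sequence given). Purified or IVT nuclear receptor:RXRα heterodimers (3:1 NR:RXRα, mostly 270:90 nM) or homodimers were incubated for 1 h in PBS with 2% milk and no ligand, then detected with Alexa488 antibodies. Fluorescence from o1-orientation probes (~5 replicates averaged) was converted to z-scores against 500 random hg19 background probes. Variable regions are seed direct-repeat (DR0–DR5) sites, all their single-nucleotide variants and half-site ablations.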

Sequence | PBM binding z-score
TATCCTAGGTCAGATCGGGCCAGTATACGCTATA | 1.51
CGAACTAGGTCTCCAGGACAGTGAAGAGGTTGGA | -0.586
TCTTGTAGATCAAAGGTTAAGACAGCCGAAGCCT | 1.68
AGTCAAAGTTCTTCTAGGTAACGTAAGATATGCT | 0.489
TCTTGTAGGTCAAAGGTTAAGAAAGCCGAAGCCT | 4.54
ATCGAAAGGTCGTGAGGTGAGTTTACAGAAAGGC | 4.49
CGTCCAAGGTCAGATAGGTCAGTGAATGCCGAGT | 4.9
CGAACAAGGTCAAAGGACAGTGAAAGGCGACGTA | 3.93
CCGAGTAGGTTACGAGGGGGAATTCAGTGCGAAT | 1.7
CGTCGGAGGACAGAAGGTCAGAGCTGTCCGCTTT | 0.797
TTACCAAGGTGAAAGGTCGGTGATGCACGCCTTG | 1.38
CGAACTAGGTCAATGGACAGTGAAAGGCGACGTA | 0.802
CCTTACGGGTCTAGGTTATAGCACGGGTGGTACG | -0.339
ATATGTAGGTTAGGGGCATTCAGAAAGTAGGGAA | 1.44
CGTCCAAGGTCAGCAGGTCAGAGAAAGCGACGTG | 3.98
CCGAGTAGGTTACGAGGGAGCATTCAGTGCGAAT | 1.11
CGGACTAGGTCACCAGGACAGTGAAGAGGTTGGA | 1.54
TTTCCAAGGTGAAAGGTCGTTGATGCACGCCTTG | 3.38
CCTACTGGGCCAAAGGTCCTTGATTCCAATGCTC | -0.303
CGTTCAAGGTCATAGGAGGTCAGTGAAGACAGAT | 6.67

Sequence | PBM binding z-score
TCGAGTAGGTTACGGGTGCATTCAGGGATGAAGA | 3.53
CCTTACGGGTCACTGACAGCTTATAGCATTTGGA | 3.11
CTATGTAGGTTAAGGGGGTAATTCAGTTTGAAAG | 3.5
TCGAGTAGGTTACGGGGGCACTCAGGGATGAAGA | 3.33
CGAACTAGGTAACCAGGACAGTGAAGAGGTTGGA | -0.0408
CGAACTGGGTCAAAGGACAGTGAAAGGCGACGTA | 1.39
GCTCGGAGGACAAGGTCACAGCTTTGTCCGTAGA | 3.47
ATATGTAGGGTAGGGTCATTCAGAAAGTAGGGAA | 4.48
CCTACTGGGCCACGAAAGGTCCTTGATTCAGTGA | -0.615
CGTCCAAGCTCAGCAGGTCAGTGAAAGCGACGTG | -0.352
CGAGCTAGGTCACCAGGACAGTGAAGAGGTTGGA | 1.63
ACTAGAAGGCCAAGGGTCACTCAAGATTAGTCCG | 3.26
AGAATGGGGTTATTAAGATCAGGGAATTGCGGTC | 4.05
GATTACGGGTCAAAGGTTATAGCATGAATAGAAT | 5.82
CGAACTAGGTCACCGGGACAGTGAAGAGGTTGGA | 2.52
TAGCCTAGGACATGCGGGCCAGTATAGTGTCGGC | -0.777
TCGAGTTGGTTACGGGGGCATTCAGGGATGAAGA | 3.63
ATATGTAGGTTAGGGTTATTCAGAAAGTAGGGAA | 1.94
CTATGTAGGTTAAGTGGGTCATTCAGTTTGAAAG | 4.99
TCTAGTTGGTGACGGAGGTCACACACGACGGGTA | 3.98
